From PubChem BioAssay AID1508600 (Functional Genomics Laboratory (NCATS/FGL), 2020)
The whole screen tested about 53,000 sequences, of which about 3,700 (7%) were called active.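 Rule for the calls: active = gene knockdowns whose robust z-score for IL-1 alpha signal is at least 2 or at most -2, so actives lie on both sides; inactive = the rest.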 Only a selection was taken, and actives are over-represented in it overall.

Experiment: Components of the Cytosolic LPS Sensing Pathway: Gene Identification via Genome-wide siRNA Screen;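 note: robust z of the log signal after scaling to non-targeting control siRNA wells of the plate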
Details: RAW264.7 macrophages, IL-1a HTRF, actives lie on both sides, screened at 100 nM (by protocol), cells primed 5 h with Pam3CSK4 first
How it was run: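 Cells (RAW264.7, 1×10^4 per well) were transfected with siRNA at 100 nM and cultured 48h at 37 degrees C. Pam3CSK4 was added for 5 hours; LipidA transfection followed for 24 hour. IL-1a was then measured by HTRF.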

Row | Sequence | z-score
1 | GGCACUGGCAGGAAAUUACTT against Alg6 | -1.52 (inactive)
2 | GGUUCGUGUGGUUUAACAUTT against Afg3l1 | 1.55 (inactive)
3 | GGAUCCGUUUUGGUGGAAUTT against Enpp4 | 0.255 (inactive)
4 | GGAAUUUUUAGGAAUGGUGTT against Slc35f2 | -1.38 (inactive)
5 | GGGCAAAAGUACUUUGACUTT against Ensa | 2.2 (active)
6 | GGCCAGCUCUCUUUUGCUATT against Cflar | 2.5 (active)
7 | GCUGGUAUGACCAAGAGAATT against Mutyh | 0.679 (inactive)
8 | CCGACUGUUAAAGUGGUGUTT against Arih1 | 0.608 (inactive)
9 | AUCCAUUUUGUGCUAGGCATT against Cacfd1 | 0.473 (inactive)
10 | GGCAAUGGCACUGAAGUCATT against Olfr994 | -0.0376 (inactive)
11 | CCCUUGUCUAAAAUAUACATT against Zfp941 | -0.387 (inactive)
12 | GGAACAGGUGAUCCGCUACTT against Lzts2 | 1.26 (inactive)
13 | GGAUGAAGAAAACUGGCUUTT against Tsx | -0.764 (inactive)
14 | GGAAGAAGACAUGCUCACUTT against Pcdhb8 | 1.07 (inactive)
15 | GCCUGUUCUAUGUUACUGGTT against Olfr320 | -1.99 (inactive)
16 | GUUGUCCUCUUUGUCAUCATT against Olfr502 | -3.63 (active)
17 | CCUGAAAGUCGUUUAUCGCTT against Il7r | 2.74 (active)
18 | GGUGCUGAUGGGAGAUAGUTT against 1700010H22Rik | -0.851 (inactive)
19 | GGAAAUUUUUCGCAUGACCTT against Ddx39b | -2.13 (active)
20 | CCUUACAUGUUGACUACCCTT against Rnase13 | 0.403 (inactive)
21 | GGAAACUUUUACUUCACAGTT against P3h1 | -0.322 (inactive)
22 | GGAAUGAGCUGAAUGCAAATT against Psmc5 | -2.08 (active)
23 | GCGGAAGUCGAAUCUGUCUTT against Aga | -1.45 (inactive)

Row | Sequence | z-score
24 | GGAUGACGUAAUUGACGGCTT against Cyp19a1 | 0.0212 (inactive)
25 | GGGAAAAAUAUCAGUUAUGTT against Khdrbs1 | 0.465 (inactive)
26 | GCUUCGAGAGUCAACUAUGTT against Mecom | 0.232 (inactive)
27 | GCAAAUAGGGAGGUUCCUGTT against Ypel1 | 1.47 (inactive)
28 | GGAUCAAAAGGUGAAUGCUTT against Vmn1r67 | -2.54 (active)
29 | GGACAUUGUCUACAAGUUGTT against Pcgf2 | 1.12 (inactive)
30 | GACUCAUUCUGCAAUGAAGTT against Ifna5 | 0.105 (inactive)
31 | GGGAAAAACACUUCUCACUTT against Slc35e2 | -0.238 (inactive)
32 | GGGCAUAUUUGGAAUCUGATT against Rtn4 | 2.51 (active)
33 | CCAAAGAAGGUGAGAUUUGTT against Clstn1 | -0.161 (inactive)
34 | UUUACUCUCAUGGUAACCUTT against Olfr798 | -0.386 (inactive)
35 | GAGGGUGUGCAUUCUUCUATT against Olfr1242 | -0.766 (inactive)
36 | CCCACUCCGAUAUACUGCUTT against Olfr447 | 2.2 (active)
37 | CCGACUGCUCGUAAAUUCATT against Ndufa12 | 2.79 (active)
38 | GGAAGAACACAAGUGUUUUTT against Trem3 | -0.626 (inactive)
39 | GGGCUAGAUGAAUUUUUGATT against Aplnr | -0.181 (inactive)
40 | GGACAUCCAUUCAUGCUUUTT against Serpinb1b | -0.529 (inactive)
41 | CGGGACAUUCGUGAUCUUATT against Tmem114 | -2.38 (active)
42 | CCAUUCAAUGGUAACUGAATT against Olfr229 | -0.382 (inactive)
43 | CGCCUACAGCUCUAUCUUATT against 2700062C07Rik | 1.05 (inactive)
44 | GGAAAUGACCUACGAAGAATT against Pfkfb4 | -1.26 (inactive)
45 | GGCAUUCACCAUACAAUGATT against Ufm1 | 0.687 (inactive)
46 | GCGGUCACGUGUGAUGGAUTT against Zfp653 | 3.98 (active)

Row | Sequence | z-score
47 | GGAGAAUCAGGGUAGCACATT against Txnl4a | -0.52 (inactive)
48 | GGUUCCUUAAUCACUUUGCTT against Ndufa9 | -0.139 (inactive)
49 | GGUAGAUAACCUGAUUUAUTT against Slc7a6 | 2.22 (active)
50 | CCCAGUUGCUGUUCUUGACTT against Defb40 | 0.553 (inactive)
51 | GGAAAGAAAUGAAUCAGUATT against Rnf216 | 0.882 (inactive)
52 | GGUCUCUGUACUUUGACUGTT against Cldn19 | -1.2 (inactive)
53 | GCAUGUGGAGAAGAUGAGGTT against Tas2r143 | 0.793 (inactive)
54 | GCGGCUUUGGCAAUUCUCUTT against Olfr1361 | -1.13 (inactive)
55 | GGCUCAAGUAUGAGAAUGATT against Krt15 | -0.859 (inactive)
56 | GGACAUCGGAUUCUACACCTT against Psg19 | 0.531 (inactive)
57 | GGCUAUGCAAGUGGAGAGCTT against Nfat5 | -0.311 (inactive)
58 | GCACAAUGGUGUUAAGUCATT against Ado | 2.3 (active)
59 | GCUCGCACAGAAGUUACAATT against Lrrc42 | -0.486 (inactive)
60 | GCUCCUAUGGCAACAUCGUTT against Olfr303 | 2.11 (active)
61 | GGUUUUAAUUUCAACUGUCTT against Tpp1 | -0.468 (inactive)
62 | GGACAACAGUGGAAGGCUCTT against Serpinb1a | 0.841 (inactive)
63 | GGAUCUUUCUUUUCUCUCUTT against Rab6b | 0.32 (inactive)
64 | GGGAUUAUAGGGCGCAUUGTT against Olfr685 | -1.01 (inactive)
65 | GGAAUCGAGAUAUAAAAGGTT against Olfr352 | -1.29 (inactive)
66 | CGUUUUUCUCUAACUUACATT against Ldlrad3 | 2.6 (active)
67 | GGCUGUGACUAUGUUGUGCTT against Top3b | -2.15 (active)
68 | GGCUAUGGGAAUCAUGAAUTT against H2bc18 | -2.84 (active)
69 | GGUUCGUAAAAUUAUUAGGTT against Vcl | 1.09 (inactive)
